Screening results from PubChem.
Hits are enriched below; roughly 2.9% of the tested compounds scored in any of these assays.
HePTP inh – human HePTP phosphatase inhibition; recombinant HePTP phosphatase activity, OD absorbance; inhibition, % at 20 µM; 0.64% of 110,000 active; P35236; AID 521; in the data active means inhibition above about 50%
ERb SRC1 inh – blocks coactivator binding to human estrogen receptor beta; TR-FRET ER-beta LBD / SRC1-Cy5 peptide binding; receptor agonist-loaded with 1 µM estradiol; 1.3% of 86,000 active; Q92731; AID 633; inhibition, % at 25.6 µM;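 active means compounds whose percent inhibition of the receptor-coactivator binding signal exceeds about 50% in the single-dose screen, limit read from the data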
Smad3 FoxH1 inh – Smad3 (human) transcription factor binding inhibition; P84022; TR-FRET Smad3/Dy647-FoxH1 peptide binding, europium anti-His; inhibition, % at 25 µM; 0.29% of 88,000 active; AID 630;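 active means compounds that reduce the energy-transfer binding signal between the protein and its labelled peptide by more than half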
ERa SRC1 pot – ER-alpha (human) coactivator binding potentiation. AID 639. TR-FRET ERalpha-LBD/SRC-Cy5 coactivator binding, 2 h; 100 = basal binding, no effect. 1.3% of 86,000 active. coactivator binding (% of control), % at 25.6 µM; in the data active means activity above about 200%;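 further: binding measured in presence of low estradiol as agonist stimulus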
Target sequence (P03372 whole entry, looked up, the tested form may be a part): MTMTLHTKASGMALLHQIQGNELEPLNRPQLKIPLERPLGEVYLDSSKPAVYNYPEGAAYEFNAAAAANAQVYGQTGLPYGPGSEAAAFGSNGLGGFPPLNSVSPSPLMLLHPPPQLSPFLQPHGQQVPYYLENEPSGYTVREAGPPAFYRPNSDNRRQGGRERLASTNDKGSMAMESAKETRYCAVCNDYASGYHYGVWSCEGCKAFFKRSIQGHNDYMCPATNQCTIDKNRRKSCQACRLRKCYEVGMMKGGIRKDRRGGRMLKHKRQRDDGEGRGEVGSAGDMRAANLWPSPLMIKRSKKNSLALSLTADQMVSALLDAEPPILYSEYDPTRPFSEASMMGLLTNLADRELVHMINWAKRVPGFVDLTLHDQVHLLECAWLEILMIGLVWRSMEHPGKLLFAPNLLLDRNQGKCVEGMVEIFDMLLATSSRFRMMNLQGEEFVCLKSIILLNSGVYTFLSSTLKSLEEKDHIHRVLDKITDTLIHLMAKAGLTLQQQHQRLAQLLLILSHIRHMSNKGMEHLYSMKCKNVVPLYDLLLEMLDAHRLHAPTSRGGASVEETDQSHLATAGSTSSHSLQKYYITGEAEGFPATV
ERa SRC1 inh – blocks coactivator binding to human estrogen receptor alpha | TR-FRET ER-alpha LBD / SRC-1 peptide, estradiol-bound | 1.7% of 86,000 active | inhibition, % at 25.6 µM | P03372; in the data active means inhibition above about 50%
Calb biofilm kill – kills Candida albicans biofilms; AID 834; 0.14% of 85,000 active; C. albicans biofilm + clotrimazole, Alamar Blue; inhibition, % at 6 µM;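 active means inhibition above 20%; inactive means inhibition below 20%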;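 further: preformed 24 hr biofilms exposed to compound for 48 hr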
A number is an active result; n = inactive; x = no result given; ! = a repeat was not active; [ ] = remark or other dose.

SMILES | HePTP inh | ERb SRC1 inh | Smad3 FoxH1 inh | ERa SRC1 pot | ERa SRC1 inh | Calb biofilm kill
COc1ccccc1-c1nnc2sc(-c3ccc(N(C)C)cc3)nn12 | n | x | x | x | x | x
CN1C(=O)C2(N=C(C(=O)O)c3ccccc3N2C)c2ccccc21 (stereo not drawn) | n | x | x | x | x | x
CCOC(=O)N1c2ccccc2C=CC1OCC (stereo not drawn) | x | n | n | 619 | n | n
CC(C)Cn1c(=O)c(C(=O)Nc2ccncc2)c(O)c2ccccc21 | n | n | n | n | 51[fluorescence artefact?] | n
COc1ccc2c(c1)n([O-])c1c([n+]2=O)CCC1 | n | 51 | n | n | n | n
Clc1cccc(Cl)c1OCCN1CCCC1 | n | x | x | x | x | x
COc1ccc(-c2cc(-c3ccc(Br)cc3)nc(N)c2C#N)cc1 | n | x | x | x | x | x
Cc1ccccc1Cn1c(CN2CCc3ccccc3C2)nc2c1c(=O)n(C)c(=O)n2C | x | 97[fluorescence artefact?] | n | n | n | n
NC(N)=NS(=O)(=O)c1ccc(NC(=S)NC(=O)/C=C/c2ccc(Br)cc2)cc1 | n | x | x | x | x | x
CCn1cc(C(=O)O)c(=O)c2cc(F)c(N3CCNCC3)nc21 | n | n | n | n | n | 22
COc1cccc(-c2ccc(-c3noc(-c4cccs4)n3)c(OC)n2)c1 | x | n | n | 310[fluorescence artefact?] | n | n
O=S(=O)(c1ccc(Oc2ccc(-c3nnco3)cc2)nc1)N1CCC(Cc2ccccc2)CC1 | n | n | n | n | 75[fluorescence artefact?] | n
Cc1nc(N)c(C#N)c(-c2ccccc2)c1C | n | n | n | n | n | n
Cc1onc(-c2ccccc2Cl)c1C(=O)OCC(=O)Nc1ccc2c(c1)OCO2 | n | n | n | n | n | 25
CCN1C(=S)SC(=O)C1=C1C=C(C)N(CCOC)C(C)=C1 | n | n | n | n | n | n
Cc1cc(C)c2c(N)c(C(=O)c3ccccc3)oc2n1 | n | n | n | n | n | n
CCOc1ccc(N2C(=O)/C(=C/c3ccc(C(C)C)cc3)C(=O)NC2=S)cc1 | n | x | x | x | x | x
O=c1c2c(nc3cc(-c4ccc(Cl)cc4)[nH]n13)CCS2 | 96 | x | x | x | x | x
O=C(N/N=C/c1ccccc1[N+](=O)[O-])c1cccc(Cl)c1 | n | x | x | x | x | x
Cn1c(=O)c2c(nc(CN3CCN(Cc4ccccc4)CC3)n2Cc2ccccc2)n(C)c1=O | n | n | n | n | n | 20
Cn1c(SCC(=O)Nc2ccc3c(c2)oc2ccccc23)nnc1-c1ccccc1 | n | n | n | 251[fluorescence artefact?] | 52 | n
CCS(=O)(=O)N1Cc2ccccc2CC1C(=O)N1CCN(c2cccc(C)c2C)CC1 (stereo not drawn) | n | 51 | n | n | 80[fluorescence artefact?] | n
c1ccc2c(c1)oc1c(Nc3ccc4c(c3)OCO4)ncnc12 | n | n | n | n | n | n
NS(=O)(=O)c1ccc(CNC2CC(=O)N(c3ccccc3)C2=O)cc1 (stereo not drawn) | n | x | x | x | x | x
Cc1ccc(-c2cc3nc4c(c(=O)n3[nH]2)SCC4)cc1 | n | x | x | x | x | x
SMILES | HePTP inh | ERb SRC1 inh | Smad3 FoxH1 inh | ERa SRC1 pot | ERa SRC1 inh | Calb biofilm kill
Cc1csc2ncc(C(=O)Nc3ccccc3Cl)c(=O)n12 | n | 65[fluorescence artefact?] | n | 239[fluorescence artefact?] | 58[fluorescence artefact?] | n
CCC(C)c1ccc2oc(-c3ccc(NC(=O)Cn4cnc5c(=O)n(C)c(=O)n(C)c54)cc3)nc2c1 (stereo not drawn) | n | n | n | n | 72[fluorescence artefact?] | n
Cc1ccc2cc(CN(CC3CCCO3)C(=O)c3ccco3)c(=O)[nH]c2c1C (stereo not drawn) | n | 54 | n | n | n | n
Cc1cccc(N2CSC3=C(C#N)C(c4ccc(C)o4)CC(=O)N3C2)c1 (stereo not drawn) | x | 68[fluorescence artefact?] | n | n | 83 | n
Cc1ccc(-c2nc3cc(Cl)ccc3o2)cc1NC(=O)C(C)C | n | x | x | x | x | x
CCOC(=O)C(CC)Sc1nnc2c3cc(C)ccc3n(C)c2n1 (stereo not drawn) | x | n | n | n | n | n
CC(N=Cc1cccc(O)c1O)c1ccccc1 (stereo not drawn) | n | 58[fluorescence artefact?] | n | n | n | n
COCc1cc(=O)n2c(-c3ccccc3OC)n[nH]c2n1 | n | n | n | n | n | n
COc1cc(/C=c2\sc3nc(-c4ccncc4)nn3c2=O)ccc1OC(C)=O | n | n | 84[fluorescence artefact?] | n | 68 | n
CCn1cc(C(=O)O)c(=O)c2ccc(C)nc21 | n | n | n | n | n | n
COc1ccc(-n2c(SCC(=O)c3c(N)n(C)c(=O)n(C)c3=O)nc3ccccc32)cc1 | n | n | n | n | n | n
CCCCOC(=O)Cn1c2ccc(OC)cc2c2nc3ccccc3nc21 | x | n | n | 227[fluorescence artefact?] | 53[fluorescence artefact?] | n
CC(C)OC(=O)CSC1=C(C#N)C(c2ccc(Cl)cc2Cl)CC(=O)N1 (stereo not drawn) | n | x | x | x | x | x
O=C(Nc1ncc2c(n1)CC(c1ccco1)CC2=O)c1ccccc1 (stereo not drawn) | n | n | n | n | n | n
COc1ccc2cc3c(N)nn(C(=O)Cc4ccc(Cl)cc4)c3nc2c1 | x | n | n | n | 60 | n
CC1=Nc2ccccc2/C1=C/c1c(O)n(-c2ccc(Cl)cc2)c(=O)[nH]c1=O | n | x | x | x | x | x
O=c1[nH]c2cc3c(cc2cc1CN(Cc1cccs1)Cc1nnnn1Cc1ccco1)OCCO3 | n | n | n | n | 51 | n
CCN(CC)c1ccc(N=Cc2c(O)n(C)c(=S)n(C)c2=O)cc1 | n | x | x | x | x | x
CCN1CCc2nc(SCC(=O)Nc3ccc(OC)cc3)c(C#N)cc2C1 | n | n | n | n | n | n
CN(C)c1nc(N/N=C\c2ccc(Cl)c([N+](=O)[O-])c2)nc(Nc2ccc(F)cc2)n1 | x | n | n | n | 78 | n
COc1ccc([C@@H](Nc2ncccn2)c2cc3c(cc2O)OCO3)cc1 | x | x | n | x | x | x
COc1ccccc1-c1nnc2sc(-c3cc4ccccc4o3)nn12 | n | n | n | n | n | n
N#Cc1c(/N=C/c2ccco2)sc2c1CCC2 | n | n | n | n | n | n
Cc1ccc(S(=O)(=O)N2CCN(S(C)(=O)=O)C2C(C)C)cc1 (stereo not drawn) | 96 | x | x | x | x | x
Cc1ccccc1NC(=O)CSc1nnc(-c2ccccc2)n1-c1ccccc1 | x | n | n | 402[fluorescence artefact?] | n | n
SMILES | HePTP inh | ERb SRC1 inh | Smad3 FoxH1 inh | ERa SRC1 pot | ERa SRC1 inh | Calb biofilm kill
Cc1ccc(-c2nnc3sc(C4COc5ccccc5O4)nn23)cc1 (stereo not drawn) | n | n | n | n | n | n
CC1=NN(C(=O)c2ccncc2)C(O)(c2ccc(Cl)cc2)C1 (stereo not drawn) | n | x | x | x | x | x
CCN(CC)c1ccc(NS(=O)(=O)c2ccc([N+](=O)[O-])cc2)cc1 | n | x | x | x | x | x
CCOc1ccc2c(c1)n([O-])c1c([n+]2=O)CCCC1 | n | n | n | n | n | n
C=C(Br)Cn1c(CCC)nc2ccccc21 | 102! | n | n | n | n | n
Cn1c(=O)c2c(nc(CN3CCc4ccccc4C3)n2Cc2ccc(F)cc2)n(C)c1=O | x | n | n | n | n | n
CCN1CCCC1CNC(=O)CSc1cc(=O)n(C)c2cc(Cl)ccc12 (stereo not drawn) | n | n | 53[fluorescence artefact?] | n | n | n
COc1ccc(NC(=O)COC(=O)c2ccc(N3CCCC3=O)cc2)cc1OC | n | n | n | n | n | n
O=C1c2oc3ccccc3c(=O)c2C(c2ccc(Br)cc2)N1c1ncccn1 (stereo not drawn) | n | n | n | 316 | n | n
CCOc1ccc(N2C(=O)NC(=O)/C(=C\c3ccc(I)o3)C2=O)cc1 | n | x | x | x | x | x
CC(C)CNC(=O)COc1ccc(Br)cc1 | n | x | x | x | x | x
CCOC(=O)CCNCC1COc2ccccc2O1 (stereo not drawn) | n | n | n | n | n | n
Cn1c(SCC(=O)Nc2sccc2C#N)nnc1-c1ccccc1 | x | n | n | n | 53 | n
Cc1ccc(-c2nc(NC(=O)CSc3nnc4scc(-c5ccccc5)n34)ns2)cc1 | n | n | n | 203[fluorescence artefact?] | n | n
CCC(C(=O)Nc1ccc(OC)cc1OC)c1ccccc1 (stereo not drawn) | 104 | x | x | x | x | x
